Consider six compounds from PubChem BioAssay.

“And” between values parts separate entries of the source, which are not always exact repeats. Equal values may be shown once. Records with an inconclusive call do not appear. For some assays here: Results with a measured potency or affinity are listed apart. The source made the active and inactive calls. Unless noted, no rule for the calls is given here.

For orientation: inhibition means the change of the read-out against control, counted positive when it falls. A word on the remaining activity: it is the signal under treatment as a percentage of the control signal.

In assay [1] the target is ATP-dependent translocase ABCB1 (Homo sapiens) (UniProt P08183). The assay is described as follows: P-glycoprotein substrate transport blockade – cell-based (AID 377; in the data active = fluorescence slope change above about 50%). The following applies: MDR1-expressing cells, fluorescent substrate accumulation slope; stronger effect = higher value; concentration not given here.
ATP-dependent translocase ABCB1 (Homo sapiens), sequence (P08183 whole entry, looked up): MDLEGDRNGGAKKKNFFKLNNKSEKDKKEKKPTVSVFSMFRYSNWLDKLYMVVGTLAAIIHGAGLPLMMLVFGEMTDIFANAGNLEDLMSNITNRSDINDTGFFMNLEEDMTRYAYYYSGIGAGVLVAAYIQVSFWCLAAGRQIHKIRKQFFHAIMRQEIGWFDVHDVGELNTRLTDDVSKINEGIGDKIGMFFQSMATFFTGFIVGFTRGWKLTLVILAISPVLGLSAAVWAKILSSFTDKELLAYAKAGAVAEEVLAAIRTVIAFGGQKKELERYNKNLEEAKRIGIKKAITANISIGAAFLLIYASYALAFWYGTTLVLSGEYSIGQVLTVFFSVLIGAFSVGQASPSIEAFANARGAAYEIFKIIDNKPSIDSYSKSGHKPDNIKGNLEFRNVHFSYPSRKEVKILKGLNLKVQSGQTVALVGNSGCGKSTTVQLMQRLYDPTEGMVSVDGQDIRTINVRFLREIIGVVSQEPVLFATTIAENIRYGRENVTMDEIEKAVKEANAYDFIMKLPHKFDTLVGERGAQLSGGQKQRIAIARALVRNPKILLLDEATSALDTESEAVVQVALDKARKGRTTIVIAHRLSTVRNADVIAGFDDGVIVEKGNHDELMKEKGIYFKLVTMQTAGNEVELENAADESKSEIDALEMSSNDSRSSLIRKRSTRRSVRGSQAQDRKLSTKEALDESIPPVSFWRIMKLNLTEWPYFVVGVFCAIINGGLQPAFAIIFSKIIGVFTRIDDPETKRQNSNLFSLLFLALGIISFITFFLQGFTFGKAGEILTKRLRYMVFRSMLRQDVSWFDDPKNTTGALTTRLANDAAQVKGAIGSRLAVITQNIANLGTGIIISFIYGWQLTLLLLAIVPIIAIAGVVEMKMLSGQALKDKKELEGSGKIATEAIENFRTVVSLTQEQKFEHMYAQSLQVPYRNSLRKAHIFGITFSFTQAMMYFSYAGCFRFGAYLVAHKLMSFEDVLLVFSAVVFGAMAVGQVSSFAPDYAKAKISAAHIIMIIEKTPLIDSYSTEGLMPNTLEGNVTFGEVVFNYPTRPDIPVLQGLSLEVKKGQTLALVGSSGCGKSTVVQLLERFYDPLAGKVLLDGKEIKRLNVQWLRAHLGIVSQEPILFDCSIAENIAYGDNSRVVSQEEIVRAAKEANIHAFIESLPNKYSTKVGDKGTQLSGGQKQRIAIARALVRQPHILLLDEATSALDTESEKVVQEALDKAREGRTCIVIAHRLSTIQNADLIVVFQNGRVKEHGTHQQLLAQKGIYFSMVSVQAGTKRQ
Assay [2] can be described thus: compounds altering circadian rhythm period length – cell-based, LOPAC library, luminescence reporter (AID 2774).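 Also: values are relative to mean of DMSO wells on each plate.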 The following applies: circadian reporter cells, at 7 µM, actives lie on both sides.
A short description of assay [3]: compounds altering viability of human ES cells (AID 493140).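 Also: cells exposed to compounds for four days before counting.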 The following applies: human embryonic stem cell survival screen; stronger effect = higher value.
Assay [4] relates to Hepatitis C virus NS3 helicase. Put plainly: blockers of NS3h binding to ssDNA – biochemical, fluorescence polarization, LOPAC1280 library, primary screen (AID 687035; in the data active = inhibition above about 37%). Particulars: Purified HCV NS3 helicase, Cy5-dT15 ssDNA binding fluorescence polarization; stronger effect = higher value; concentration not given here. Background: Polarisation of emitted light reports the rotation of a fluorescent probe.

Assay [5] in a line: compounds altering Cy5-DNA-NS3h complex signal – biochemical, LOPAC1280, artefact control for HCV NS3 helicase inhibitor project (AID 687037). The following applies: Cy5-DNA-NS3h complex fluorescence interference counterscreen. For orientation: A counterscreen serves to expose hits that act by an unwanted route or on another target.
Assay [6] can be described thus: modulation of C. elegans fzo-1 (AID 1259413).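 Also: fzo-1 mutant C. elegans worms in liquid wells.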 The following applies: C. elegans fzo-1 modulator screen, mean read-out; stronger effect = higher value.
Assay [7] has as its system Aerobactin synthetase IucA (Klebsiella pneumoniae, hypervirulent). The assay is described as follows: biochemical IucA inhibition screen of LOPAC library by absorbance (AID 1346212).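 Also: 100% = no compound wells and 0% = no enzyme wells.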 The following applies: IucA enzyme assay, absorbance (OD) readout; stronger effect = lower value;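 tested at 8 µM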.
Assay [8] is described as follows: blockers of cellular phospholipid synthesis – cell-based, LOPAC library, screen 4, primary screen (AID 1347384). Particulars: animal cells, phospholipid biosynthesis inhibition screen; at 10 µM.
Assay [9] relates to F380Y. The assay is described as follows: BK channel mutant inhibitors and activators – cell-based, U2OS BacMam, thallium flux, beta subunits, selectivity assay, profiling panel (AID 1259406;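 active = thallium flux through the channel raised or lowered by more than 3 SD from vehicle-only wells, actives on both sides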;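 also: initial slope of Thallos dye fluorescence rise after thallium is added; log ratio against the mean of 0.3% DMSO vehicle wells on the same plate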). The following applies: U2OS BacMam BK variants, at 30 µM.
The test system of assay [10] is F380Y/beta2Delta. The description is as above. The following applies: U2OS BacMam BK variants, at 30 µM.
The target in assay [11] is Calcium-activated potassium channel subunit alpha-1 (Homo sapiens) + Leucine-rich repeat-containing protein 26 (Homo sapiens) (UniProt Q12791+Q2I0M4). Described as above. Particulars: U2OS BacMam BK variants, F380Y/Slo1WT/gamma1, at 30 µM.
Calcium-activated potassium channel subunit alpha-1 (Homo sapiens) + Leucine-rich repeat-containing protein 26 (Homo sapiens), sequence (Q2I0M4 whole entry, looked up, one chain of several): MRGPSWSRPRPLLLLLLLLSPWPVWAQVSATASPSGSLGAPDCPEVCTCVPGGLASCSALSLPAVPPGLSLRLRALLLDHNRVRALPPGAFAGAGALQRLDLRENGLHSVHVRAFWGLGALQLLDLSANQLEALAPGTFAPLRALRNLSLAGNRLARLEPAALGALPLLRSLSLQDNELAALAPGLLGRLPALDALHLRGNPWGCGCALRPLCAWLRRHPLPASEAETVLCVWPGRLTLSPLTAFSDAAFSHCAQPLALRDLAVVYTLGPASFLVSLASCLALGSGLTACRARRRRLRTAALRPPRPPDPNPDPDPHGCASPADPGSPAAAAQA
Assay [12] concerns R275C. Described as above. The following applies: U2OS BacMam BK variants, at 30 µM.
In assay [13] the test system is R275C/beta1. The assay is described as above. The following applies: U2OS BacMam BK variants, at 30 µM.
In assay [14] the test system is R275C/beta2Delta. Described as above. Particulars: U2OS BacMam BK variants, at 30 µM.
In assay [15] the test system is R275C/Slo1WT/beta2. The assay is described as above. Particulars: U2OS BacMam BK variants, at 30 µM.
Assay [16] can be described thus: blockers of polyQ-driven CASP3 activation – cell-based (AID 1583). The following applies: polyglutamine-induced caspase-3 activation, cell assay; stronger effect = higher value;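 tested at 10 µM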.
The nature of assay [17]: restoration of touch response, mutant HTT neurons – whole organism, C. elegans mechanosensory neurons, N-terminal huntingtin (AID 1599). The following applies: C. elegans polyQ-huntingtin mechanosensory neurons, stronger effect = higher value.
Assay [18] in a line: glutamate transport activators, MN-1 cells, MN-1 cell line (AID 1612).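 Also: tested at 1 µM final; 0% = mean of DMSO vehicle wells on each plate; positive means more glutamate uptake than control and negative means less.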 Particulars: MN-1 motor neuron cells, stronger effect = higher value.
Assay [19] can be described thus: GFP-Q80 aggregate reduction, neuronal-like cells, cell-based, NGF-treated PC12, GFPQ80 (AID 1614).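 Also: lower means fewer inclusions and 0 means no inclusions at all.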 Particulars: PC12 NGF-treated GFP-polyQ80 inclusion reduction.
A short description of assay [20]: 75Q-TubH aggregate inhibition, S. cerevisiae, yeast (AID 1616). Particulars: S. cerevisiae 75Q-TubH polyglutamine aggregation suppression; stronger effect = higher value.

In the case of `CC(NC(C)(C)C)C(=O)c1cccc(Cl)c1` (centres undefined), in assay [1], the fluorescence slope change is 106% (active). In addition, the period change in assay [2] was 0.18 h (inactive). Besides, the survival in [3] was 16.8 (inactive). Further, in [4], the inhibition is -1% (inactive). Further, the fluorescence ratio (interference) in assay [5] is 1 (inactive). In addition, the mean signal in [6] is 264 (inactive). Also, in assay [7], the remaining activity is 118% (inactive). The result in assay [8] was inactive. In addition, the log fold change Tl+ flux in [9] was 0.0198 (inactive) and -0.0218 (inactive); in [10] it was -0.0525 (inactive) and 0.0137 (inactive); in assay [11] it was -0.0374 (inactive) and -0.0597 (inactive); in [12], -0.059 (inactive) and 0.00561 (inactive); in assay [13], -0.0389 (inactive) and 0.036 (inactive); in [14] it was -0.014 (inactive) and 0.0171 (inactive). The log fold change Tl+ flux in assay [15] is -0.0516 (inactive) and 0.0164 (inactive).

In the case of `O=c1[nH]oc2c1CCNC2`, the inhibition in assay [16] is 9.73%; in assay [4] it was -5% (inactive). Also, the rescue above control in assay [17] was -2.56. For the same compound, the glutamate uptake change in [18] amounted to 5.07%. Besides, in assay [19], the inclusion score is 2. Besides, the aggregation suppression score in [20] worked out at 1.43. For the same compound, the period change in assay [2] was 0.075 h (inactive). The survival in assay [3] was 19.5 (inactive). In addition, the fluorescence ratio (interference) in [5] was 1 (inactive). The remaining activity in [7] is 100% (inactive). Also, the outcome in [8] was inactive.

With `O=c1[nH]c2ccccc2n1C1CCN(CCCC(c2ccc(F)cc2)c2ccc(F)cc2)CC1`, the fluorescence slope change in [1] was 147% (active). The inhibition in assay [16] was 13.8%; in assay [4], -3% (inactive). For the same compound, in assay [17], the rescue above control is 6.31. In assay [18], the glutamate uptake change is 15.9%. Also, the aggregation suppression score in [20] turned out to be 1.1. Moreover, the period change in [2] is 0.045 h (inactive). Besides, the survival in assay [3] is 4.67 (inactive). In addition, the fluorescence ratio (interference) in [5] is 1 (inactive). In assay [7], the remaining activity is 122% (inactive). The compound was classed as inactive in assay [8].

`CN(C)[C@@H]1C(=O)C(C(N)=O)=C(O)[C@@]2(O)C(=O)C3=C(O)c4c(O)cccc4[C@@](C)(O)[C@H]3[C@H](O)[C@@H]12`: the fluorescence slope change in [1] was 60.8% (active). The inhibition in assay [16] is -0.04%. Besides, the rescue above control in [17] was -1.64. Besides, in assay [18], the glutamate uptake change was -6.56%. In addition, the inclusion score in assay [19] amounted to 1. For the same compound, the aggregation suppression score in assay [20] amounted to 0.502. Moreover, the survival in assay [3] was 14.3 (inactive). For the same compound, the mean signal in [6] is 260 (inactive). The log fold change Tl+ flux was 0.018 (inactive) in assay [9]; -0.0529 (inactive) in assay [10]; 0.0226 (inactive) in assay [11]; -0.057 (inactive) in [12]; 0.0468 (inactive) in [13]; -0.0649 (inactive) in [14]. In addition, the log fold change Tl+ flux in assay [15] is -0.0058 (inactive).

As for `CC(CCc1ccccc1)NC(C)C(O)c1ccc(O)cc1` (centres undefined), the figures for the inhibition in assay [16] and in assay [4] were 5.61% and -5% (inactive), respectively. In assay [17], this compound returned a rescue above control of 1.38. For the same compound, in [18], the glutamate uptake change is -2.97%. This compound also displayed an inclusion score in [19] of 2. Besides, in assay [20], the aggregation suppression score stood at 1.46. For the same compound, the period change in assay [2] was 0.06 h (inactive). The fluorescence ratio (interference) in assay [5] is 0.9 (inactive). In [7], the remaining activity was 104% (inactive). Further, the outcome in assay [8] was inactive.

Consider `CC(Cc1ccc(O)cc1)NCC(O)c1cc(O)cc(O)c1` (centres undefined), for which the fluorescence slope change in assay [1] is 108% (active). Moreover, the inhibition is 7.8% in [16] and -3% (inactive) in assay [4]. In assay [17], this compound displayed a rescue above control of 3.16. In addition, the glutamate uptake change in assay [18] is 0.39%. In addition, the inclusion score in assay [19] amounted to 2. The same compound gave an aggregation suppression score in assay [20] of 1.23. Besides, the period change in assay [2] was 0.005 h (inactive). Further, the survival in assay [3] is 36.6 (inactive). In addition, the fluorescence ratio (interference) in assay [5] was 1 (inactive). In addition, in assay [7], the remaining activity was 91.6% (inactive). Besides, the compound was called inactive in assay [8].
